Screening results deposited in PubChem BioAssay by several laboratories.
Compounds with a hit are over-represented: about 0.5% of the library has one in this group of screens.
AddAB inh: growth inhibition of E. coli expressing H. pylori AddAB, primary screen, AddAB inhibitor project, absorbance; inhibition, % at 11.9 µM; actives 0.29% (n = 330,000); AID 435030, 2010; in the data active = inhibition above about 12%;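 also: 0% = vehicle wells of infected cells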
E coli growth-1: E. coli V3065 growth inhibition, primary screen, counter-screen for AddAB inhibitor project, absorbance, OD600; 18 h; inhibition, % at 11.9 µM; actives 0.27% (n = 330,000);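 active = inhibition above the campaign's mean inhibition across all tested compounds plus 3 SD, cut at about 9.9% in these data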;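 also: uninfected addAB+ strain grown without phage in ampicillin broth; 0% = DMSO wells and 100% = ciprofloxacin 0.95 µg/ml wells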
E coli growth-2: E. coli growth inhibition, primary screen, OD600. OD600 absorbance (test concentration not listed). AID 1053175, 2014. actives 0.21% (n = 330,000). Escherichia coli growth, 23 h; active compounds read low;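 active = OD600 absorbance below the run mean of sample wells minus 3.6 SD, in any replicate, cut at about 0.56 in these data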
Tat transport: E. coli Tat export inhibitors, primary screen, MC4100, TorA-mCherry reporter, fluorescence, single point; inhibition, % at 10 µM; actives 0.036% (n = 340,000);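 active = mean replicate inhibition at least 50% and at least half of replicates individually reaching 50%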;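 also: exported cargo escapes ClpAP degradation while cytoplasmic cargo is degraded and loses fluorescence; 0% = median of neutral control wells and 100% = median of NaSCN control wells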
phage Ecoli inh: growth loss of phage-infected E. coli, primary screen, RecBCD inhibitor project, absorbance, with phage, HTS; inhibition, % at 11.9 µM; actives 0.26% (n = 360,000); AID 651602, 2012; in the data active = inhibition above about 11%
* = called active by the depositor; . = no result given.

SMILES	AddAB inh	E coli growth-1	E coli growth-2	Tat transport	phage Ecoli inh
C=C1c2c(Cl)ccc(O)c2C(O)=C2C(=O)[C@]3(O)C(O)=C(C(N)=O)C(=O)C(N(C)C)C3C(O)C12 (some centres undefined)	.	.	0.0755*	.	.
CCN1C(=Cc2ccc3ccccc3[n+]2CC)Sc2cc(C)ccc21	.	.	0.362*	.	.
Clc1ccc(CN2CCC3C=CCc4cccc(c43)C2)cc1 (centres undefined)	.	.	0.608	.	.
Cc1c(Cl)cccc1NC(=S)NCc1ccc(F)cc1	4.3	1.2	0.68	-1.2	5.1
CC1OC(OC2C(COC3OC(CO)C(O)C(O)C3O)OC(OC3CC[C@]4(C)C(CC[C@@]5(C)C4C=C[C@]46OC[C@@]7(CCC(C)(C)CC74)C(O)C[C@@]56C)C3(C)C)C(O)C2O)C(O)C(O)C1O (some centres undefined)	.	.	0.692	.	.
CCn1c(CCn2c3ccccc3c3ccccc32)n[nH]c1=S	2.8	3.6	0.678	50.3*	5.4
CCOc1ccc(N(CC(=O)Nc2ccc(C)cc2)S(=O)(=O)c2c(C)noc2C)cc1	4.0	0.4	0.757	12.2	18.0*
CN(CC(Cc1cccc2ccccc12)N(CC(Cc1ccccc1)N(CCc1ccccc1)N=O)N=O)N=O (centres undefined)	.	.	0.715	.	.
CCC(=O)Nc1cccc(C2=NOC3(C2)CC(C(N)=O)N(C(=O)Cc2ccc([N+](=O)[O-])cc2)C3)c1 (centres undefined)	.	.	0.656	.	.
O=C(COC(=O)C1CCN(S(=O)(=O)c2ccc3c(c2)OCCO3)CC1)NC1CCCCC1	0.2	2.8	0.678	2.2	1.9
COc1ccc(Nc2cc(C)c3c(O)cccc3n2)cc1	3.0	0.8	0.545	-18.6	7.1
N#CC(c1ccc(Cl)cc1)c1ccc2c(C(F)(F)F)cc(C(F)(F)F)nc2n1 (centres undefined)	3.2	1.6	0.683	-15.5	14.7*
Cc1ccc(S(=O)(=O)Nc2cc(C)on2)cc1	2.4	-1.1	0.692	-0.8	1.4
C=CCN1C(=O)[C@@H]2Cc3c([nH]c4ccccc34)C(c3ccc(O)cc3)N2C1=S (some centres undefined)	1.2	-1.2	0.0665*	4.5	.
CC(C)CC(CO)N1CCN(Cc2ccc(O)cc2)CCC1=O (centres undefined)	.	.	0.672	.	.
CC1c2cccc(O)c2C(O)=C2C(=O)C3(O)C(O)=C(C(N)=O)C(=O)C(N(C)C)C3C(O)C21 (centres undefined)	.	.	0.067*	.	.
Clc1ccc2c(c1)c1ccccc1n2CN1CCOCC1	-1.2	1.4	0.515*	4.5	0.1
COc1cccc(C=CC(=O)OCC(=O)NCC2CCCO2)c1 (centres undefined)	.	.	0.686	.	.
c1ccc2c3c([nH]c2c1)-c1[nH]ncc1CC3	3.6	0.1	0.604	-8.6	0.3
O=C(NNc1ccc(Cl)cc1)c1sccc1Cl	-0.2	1.9	0.498*	3.8	1.2
CCC[C@@H](CN1CCC[C@H]1CN1C(N)=NC[C@@H]1Cc1ccccc1)N1C[C@@H]([C@H](C)CC)N(CCc2ccc(Cl)c(Cl)c2)C1=N	7.3	2.6	.	0.1	.
CCN(CC)C(=O)c1ccc(/C=C/c2c[nH]c3ccccc23)[n+](C)c1	2.1	0.2	0.718	-4.9	0.9
CC(C)(C)C1CCC(=O)N(CCC(N=[N+]=[N-])c2ccccc2)CC1 (centres undefined)	.	.	0.668	.	.
O=C(NC(=Nc1nc2ccccc2o1)NC(=O)c1ccccc1)c1ccccc1	1.0	-0.4	0.646	-8.6	5.9
Fc1ccc(Nc2nc(NCc3ccco3)c3ccccc3n2)cc1	0.8	1.4	0.364*	-79.6	1.0
SMILES	AddAB inh	E coli growth-1	E coli growth-2	Tat transport	phage Ecoli inh
CN(C)c1ccc(O)c2c1CC1CC3C(N(C)C)C(=O)C(C(N)=O)=C(O)[C@]3(O)C(=O)C1=C2O (some centres undefined)	.	.	0.0715*	.	.
CN1CCN(c2ccc(-c3ccc4ccccc4n3)cc2)CC1	.	.	0.681	5.1	1.9
Cc1ccnc(NC(=O)c2ccc([N+](=O)[O-])s2)c1	13.8*	9.5	0.598	-7.6	7.5
O=C(COc1c(Br)cc(Br)c2cccnc12)N1CCc2ccccc2C1	-3.4	-8.6	0.439*	2.8	.
c1ccc(-c2sc3ccccc3c2-c2ccc(OCCN3CCCCC3)cc2)cc1	1.2	1.6	0.649	10.2	1.6
N=C(N)SCc1cn(-c2ccccc2)nc1-c1ccc(Br)cc1	.	.	0.069*	7.2	8.5
